Screens as filed in PubChem.
B2AR arrestin – recruits beta-arrestin to the human beta2-adrenergic receptor | beta-arrestin recruitment to beta2AR, cell-based reporter | hit rate 0.02% among 330,000 | P07550 | Potency, µM (series often up to 46.1 µM), for inactives: top-dose activation, usual class: activators;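 note: 0% = DMSO controls and full agonism = EC100 isoproterenol or metaproterenol; nearly all actives have a fitted effect of over 65% in size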
Target sequence (P07550 whole entry, looked up): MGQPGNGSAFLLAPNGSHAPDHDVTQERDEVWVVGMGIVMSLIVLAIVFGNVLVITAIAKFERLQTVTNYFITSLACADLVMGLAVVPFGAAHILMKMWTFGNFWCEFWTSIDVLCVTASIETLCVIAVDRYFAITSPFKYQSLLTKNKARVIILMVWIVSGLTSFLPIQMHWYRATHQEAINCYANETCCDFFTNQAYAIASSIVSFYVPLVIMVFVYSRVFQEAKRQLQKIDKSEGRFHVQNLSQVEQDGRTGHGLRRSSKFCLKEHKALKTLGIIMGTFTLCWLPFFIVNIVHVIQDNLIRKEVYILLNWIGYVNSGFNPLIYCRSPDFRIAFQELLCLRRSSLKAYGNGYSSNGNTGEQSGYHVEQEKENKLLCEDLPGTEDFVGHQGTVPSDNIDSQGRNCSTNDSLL
Gal4-VP16 FLuc – Gal4-VP16 reporter inhibition counter-screen. Drosophila S2 Gal4-VP16 UAS-luciferase, luminescence, 20 h. Potency, µM (highest dose often 53.6 µM), without a hit: at the top dose activity, negative = inhibition, actives largely listed as inhibitors. hit rate 3.5% among 310,000;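 note: Gal4-VP16 expression switched on by copper sulfate through the metallothionein promoter; nearly all actives have a fitted effect of over 50% in size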
NPSR antag – blocks cAMP signaling of the human neuropeptide S receptor; Q6W5P4; CHO-NPSR cells, cAMP TR-FRET, antagonist mode; Potency, µM (doses to about 38.3 µM), for inactives: at the highest dose activity change, negative = inhibition, actives largely listed as inhibitors; hit rate 1% among 220,000; note: nearly all actives have a fitted effect of over 50% in size
RORgamma inh – ROR gamma (mouse) transcription inhibition. P51450. Drosophila S2 Gal4-RORgamma UAS-luciferase reporter, 20 h. Potency, µM (titrated, usually from 53.6 µM), for the others: top-dose activity change, negative = inhibition, hits mostly inhibitors. hit rate 5.4% among 310,000. AID 2551; note: nearly all actives have a fitted effect of over 60% in size
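Stable Schneider cell line, Gal4 DNA-binding domain fused to ROR gamma, UAS-luciferase. Cmpd 1 hr RT → CuSO4 700 uM final → 20 hr RT → luciferase reagent 10 min → luminescence.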
* = called active by the depositor; ? = inconclusive; . = not tested or not shown; [ ] = remark or other dose. Rows were chosen to be rich in hits. Some 5.7% of all compounds tested hit in one or more screens of this group. Calls come from the whole dose curve; as a rule, active = well fitted curve in the direction sought with a large enough effect; inconclusive = small, poorly fitted or top-dose-only effect, or another doubt; inactive = no such curve, though single readings can be large; an effect the other way counts as inactive or inconclusive. Unless noted, % is set by controls: 0 for no effect and ±100 for the full control effect; potency is the fitted concentration of half-maximal effect.

SMILES | B2AR arrestin | Gal4-VP16 FLuc | NPSR antag | RORgamma inh
Nc1nc(NCCc2ccc(O)cc2)nc2nc(-c3ccco3)nn12 | . | -2% | . | 15%
CCCOc1ccc(-c2c(C(=O)N/N=C/c3ccccc3)nnn2-c2nonc2N)cc1 | 0% | -4% | -23% | -28%
O=C(Cc1ccccc1)N/N=C/c1cc(Br)cs1 | 0% | -27% | . | 0%
CCCn1c(=O)c(C(=O)NNC(=O)c2ccccc2Cl)c(O)c2ccccc21 | 0% | ? | . | 11µM*
c1ccc2c(c1)Nc1cc3ccccc3cc1S2 | 0% | 7% | ? | 1%
CC(=O)N(Cc1ccc(F)cc1)Cc1nc2ccccc2c(=O)[nH]1 | 0% | ? | 7% | 16µM*
COc1ccc(OC)c2sc(NNC(=O)C3COc4ccccc4O3)nc12 (stereo unspecified) | 0% | -12% | 9% | ?
C/C(=N\NC(=O)C1CCCN(S(=O)(=O)c2ccccc2)C1)c1ccncc1 (stereo unspecified) | 0% | -6%[0.365 µM] | -7%[46.1 µM] | 3%
Oc1ccccc1CNc1cnc2ccccc2c1 | -1% | ? | -15%[46.1 µM] | ?
COC(=O)[C@H]1[C@H]2C[C@@H]3c4[nH]c5ccccc5c4CCN3C[C@H]2C[C@@H](OC(=O)c2cc(OC)c(OC)c(OC)c2)[C@@H]1OC | . | ? | . | 7.1µM*
O=C1OC[C@H](Cc2ccc3c(c2)OCO3)/C1=C\c1ccc2c(c1)OCO2 | 0% | . | . | .
C=CCc1cccc(CNc2cnc3ccccc3c2)c1O | 0% | 7.1µM* | . | ?
c1cncc(CNc2ccnc(-c3cccnc3)n2)c1 | . | 2% | . | 21%
COC(=O)Nc1sc2c(c1C(=O)NCc1ccco1)CCC2 | 0% | -2%[0.365 µM] | -4%[46.1 µM] | ?
Cc1ccc(NC(=O)c2cnn(-c3ccccc3)c2C)cc1C | -1% | ? | . | 5µM*
CC(=O)O[C@@]12CO[C@@H]1C[C@H](O)[C@@]1(C)C(=O)[C@H](O)C3=C(C)[C@@H](OC(=O)C(O)[C@@H](NC(=O)OC(C)(C)C)c4ccccc4)C[C@@](O)([C@@H](OC(=O)c4ccccc4)[C@H]21)C3(C)C (stereo partly specified) | . | -24% | . | ?
S=C(NCCc1ccccc1)NC1CC1 | -2% | ? | 11% | 4.5µM*
COc1ccc(-n2nc3c(N4CCC(C(=O)NCc5ccccc5C)CC4)nnc(C)c3c2C)cc1 | 0% | 1% | . | -6%
CC(NC(=S)Nc1cccc(C(F)(F)F)c1)C(C)(C)C (stereo unspecified) | 0% | 10µM* | -24% | 3.2µM*
O=C(N/N=C\c1cccnc1)c1ccccc1O | 0% | -6% | . | -28%
CC(C)n1nc(C(=O)OCn2nnc3ccccc3c2=O)c2ccccc2c1=O | 0% | -2% | 16% | -25%
Nc1ccc([N+](=O)[O-])c(N)c1 | . | 8% | . | 27%
COC(=O)Cc1ccc(NC(=S)NCCC(C)C)cc1 | -4% | ? | -2% | 10µM*
CC(C)CNC(=S)NC1CC2CCC(C1)N2Cc1ccccc1 (stereo unspecified) | -1% | ? | 3%[46.1 µM] | 10µM*
COc1ccc(-c2nc3cnc(N4CCNCC4)nc3n(Cc3ccc(F)cc3)c2=O)cc1 | . | -10% | . | -25%
SMILES | B2AR arrestin | Gal4-VP16 FLuc | NPSR antag | RORgamma inh
CCc1ccc(CSc2nccn2-c2ccccc2)cc1 | 0% | -28% | -17%[46.1 µM] | 8.9µM*
C/C(=N\NC(=O)c1cccc(C)c1)c1cccc(NC(=O)c2ccco2)c1 | 0% | -12% | -11%[46.1 µM] | -29%
CCCCC[C@]12Cc3ccccc3C(O1)C1=C(CC(C)(C)CC1=O)O2 | 0%[9.22 µM] | -4%[10 µM] | . | -16%[10 µM]
CN(c1ccccc1)c1nc(N2CCCC2)nc(-n2ccnc2)n1 | 0% | 11µM* | -24%[46.1 µM] | 4.5µM*
COc1ccc(C(=O)NC2CCCc3c2cnn3-c2ccccc2F)cc1OC (stereo unspecified) | -1% | 2.5µM* | . | ?
O=C(Nc1ccccc1N1CCN(C(=O)c2ccccc2)CC1)c1ccc([N+](=O)[O-])o1 | 0% | ? | . | 5.6µM*
C=CCC(C)(O)C#Cc1ccccc1 (stereo unspecified) | . | 1% | . | -6%
CCCCC1S/C(=N/N=C/c2ccco2)NC1=O (stereo unspecified) | 0% | 2µM* | 5% | 0.45µM*
CC(C)C[C@H](NC(=O)c1ccc(NCc2cnc[nH]2)cc1-c1cccc2ccccc12)C(=O)O | . | 0% | . | 5%
Cc1cc(NC(=S)NC(=O)C2CC2)ccc1Br | 12% | 2.5µM* | ? | 2.5µM*
O=C(OCC(=O)N1CCCC1=O)c1ccc(O)cc1O | 0% | . | . | .
Cc1cc(C)n(-c2ccc(C(=O)Nc3ccc(C)c(S(=O)(=O)N(C)C)c3)cc2)n1 | 0% | 18µM* | -5% | -34%
Cc1cc(C)cc(NC(=O)CSc2nc(N)c(NC(=O)c3cccs3)c(=O)[nH]2)c1 | 0% | 4% | -8% | -8%
